Screens from PubChem.
A selection: hits, their analogues and other compounds. The true share with any hit is near 1.9%.
MsrA inhibitor – bovine MsrA enzyme inhibitors, primary screen, biochemical, absorbance, HTS. Methionine sulfoxide reductase A (Bos taurus). purified bovine MsrA, absorbance read-out. inhibition, % at 15.5 µM. actives 0.75% (n = 360,000). AID 651718, 2012; in the data active = inhibition above about 4.5%;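 note: 0% = vehicle wells with enzyme and 100% = reference inhibitor wells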
OPRM1-OPRD1 ag – agonists of OPRM1-OPRD1 heterodimerization, primary screen, cell-based, luminescence; cells; activation, % at 9.3 µM; Mu-type opioid receptor (Homo sapiens) + Delta-type opioid receptor (Homo sapiens), …; actives 0.3% (n = 340,000); in the data active = activation above about 18%;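 note: 0% = vehicle-treated cells and 100% = reference agonist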
Target sequence (P35372 whole entry, looked up): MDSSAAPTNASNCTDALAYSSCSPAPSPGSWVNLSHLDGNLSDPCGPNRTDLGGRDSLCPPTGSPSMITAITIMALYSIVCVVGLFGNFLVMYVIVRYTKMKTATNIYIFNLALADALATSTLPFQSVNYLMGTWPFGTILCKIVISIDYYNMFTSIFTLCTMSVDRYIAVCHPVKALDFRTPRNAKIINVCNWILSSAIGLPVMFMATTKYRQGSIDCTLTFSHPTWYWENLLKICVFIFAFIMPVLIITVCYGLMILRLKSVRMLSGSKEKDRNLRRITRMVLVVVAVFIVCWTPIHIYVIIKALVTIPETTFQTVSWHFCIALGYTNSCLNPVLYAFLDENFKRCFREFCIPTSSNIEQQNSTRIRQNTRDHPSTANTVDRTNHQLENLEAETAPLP
Target sequence (P41143 whole entry, looked up): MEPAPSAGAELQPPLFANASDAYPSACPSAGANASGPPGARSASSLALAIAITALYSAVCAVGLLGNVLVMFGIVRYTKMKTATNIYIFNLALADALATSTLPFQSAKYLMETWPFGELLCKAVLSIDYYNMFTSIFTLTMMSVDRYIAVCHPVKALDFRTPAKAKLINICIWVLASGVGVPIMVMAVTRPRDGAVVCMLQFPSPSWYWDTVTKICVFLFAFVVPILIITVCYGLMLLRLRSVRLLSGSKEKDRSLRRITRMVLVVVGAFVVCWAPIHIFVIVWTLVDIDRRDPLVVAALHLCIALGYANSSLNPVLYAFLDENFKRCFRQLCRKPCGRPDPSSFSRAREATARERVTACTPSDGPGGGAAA
HTR5A inv ag – HTR5A inverse agonists in luminescence cell assay, primary screen, counter-screen for OPRM1-OPRD1 heterodimer inverse agonist project, full-deck HTS. 5-hydroxytryptamine receptor 5A (Homo sapiens), P47898. HTR5A cell line, inverse agonism. inhibition, % at 9.3 µM. actives 0.083% (n = 340,000). AID 504634, 2011; in the data active = inhibition mostly above about 23%, no sharp cut-off; inactive = mostly below about 18%;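 note: 0% = cells with DMSO and 100% = no-cell wells with DMSO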
bovine MsrA act – bovine MsrA enzyme activators, primary screen, biochemical, absorbance, HTS. AID 602163, 2012. purified bovine MsrA, absorbance read-out. activation, % at 10.6 µM. actives 0.3% (n = 360,000); in the data active = activation above about 7.5%;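 note: 0% = vehicle and 100% = reference activator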
HTR5A ag ctr – HTR5A agonists in luminescence cell assay, primary screen, counter-screen for OPRM1-OPRD1 heterodimer agonist project, full-deck HTS; cell-based; actives 0.61% (n = 340,000); activation, % at 9.3 µM; AID 504692, 2011; in the data active = activation mostly above about 9.5%, no sharp cut-off; inactive = mostly below about 7.6%;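 note: 0% = cells with vehicle only and 100% = reference agonist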
OPRM1-OPRD1 inv – inverse agonists of MOR-DOR heterodimerization, primary screen, cell-based, luminescence; inhibition, % at 9.3 µM; Mu-type opioid receptor (Homo sapiens) + Delta-type opioid receptor (Homo sapiens), …; AID 504357, 2011; actives 0.21% (n = 340,000); cell-based MOR-DOR heterodimer luminescence, inverse agonism; in the data active = inhibition above about 22%, passing the limit was not always enough;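 note: 0% = cells with DMSO and 100% = wells without cells with DMSO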
MsrA activ conf – bovine MsrA activators, retest, confirmation, biochemical, absorbance, HTS. shares compounds with bovine MsrA act. purified bovine MsrA, absorbance read-out. activation, % at 10.6 µM. actives 12% (n = 1,000). AID 602270, 2012; in the data active = activation above about 4%;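 note: enzyme coupled to thioredoxin and thioredoxin reductase with NADPH; 0% = vehicle wells and 100% = reference activator wells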
* marks the source's active call; other numbers are inactive results; · = no result shown; ! = a repeat was not active.

SMILES | MsrA inhibitor | OPRM1-OPRD1 ag | HTR5A inv ag | bovine MsrA act | HTR5A ag ctr | OPRM1-OPRD1 inv | MsrA activ conf
CC(C)C(=O)OCC(=O)Nc1ccc(N=Nc2ccccc2)cc1 | 1.6 | 2.2 | -15.1 | -5.4 | 1.1 | -11.9 | ·
NC(=O)c1cc(S(=O)(=O)N2CCCC2)ccc1OCCOc1ccccc1F | -0.5 | -0.9 | 0.8 | 11.0* | 1.4 | 6.0 | -1.8
Nc1nc2c(ncn2[C@@H]2O[C@H](C(=O)N[C@H](Cc3ccccc3)C(=O)NCc3ccccc3)[C@@H](O)[C@H]2O)c(=O)[nH]1 | 1.9 | · | · | · | · | · | ·
CC(/C=N/Nc1nc(N2CCCCC2)nc(N2CCCCC2)n1)=C\c1ccccc1 | 2.4 | -1.4 | 8.1 | -5.4 | -3.1 | 7.7 | ·
COc1ccccc1C(=O)Nc1ccccn1 | 0.7 | -2.4 | 12.6 | 12.4* | -3.9 | 12.5 | -1.2
CCOC(=O)C1=C(C)N(CCCC(=O)O)C(=O)NC1c1ccccc1Cl (stereo not given) | -0.5 | · | · | · | · | · | ·
CCn1nc(C(=O)OCC(=O)Nc2ncc(Cl)c(C)c2Cl)c2ccccc2c1=O | 1.1 | -0.7 | 21.4 | 18.6* | 4.7 | 3.1 | 0.0
O=C(CSc1nc2ccccc2c(=O)n1-c1ccc(Cl)cc1)N/N=C/C=C/c1ccccc1[N+](=O)[O-] | 0.1 | 1.1 | 3.8 | 8.1* | -1.4 | -6.5 | -4.1
COc1ccc(-n2c(=O)[nH]cc(C(=O)Nc3ccc4c(c3)OCO4)c2=O)cc1OC | -1.0 | -1.4 | 7.4 | 11.6* | -1.6 | 7.1 | 0.2
COC(=O)c1cc(=O)nc(NN=Cc2ccc(OC)cc2)s1 | · | · | · | -3.5 | · | · | ·
C[C@@H]1CN([C@H](C)CO)C(=O)CCCn2cc(nn2)CO[C@H]1CN(C)S(=O)(=O)c1cn(C)cn1 | 0.1 | · | · | · | · | · | ·
CCc1noc(C)c1C(=O)N1CCN(S(=O)(=O)c2cccs2)CC1 | -0.7 | -0.5 | 2.0 | 10.0* | -0.7 | 3.0 | -0.9
C/C(=N/NS(=O)(=O)c1ccc(C)c(C)c1)c1c[nH]c2ccccc12 | 1.0 | -4.0 | 5.2 | -0.6 | 2.5 | 13.2 | ·
CCOc1ccccc1OCCCNCc1ccco1 | 0.5 | -1.2 | -2.5 | 13.4* | -0.4 | 6.9 | -0.9
COc1cc(/C=N\Nc2cc(=O)n(C)c(=O)n2C)ccc1O | 3.0 | -0.3 | 12.0 | -1.1 | 5.7 | 1.4 | ·
CCOC(=O)N1CCN(c2ccc([N+](=O)[O-])cc2F)CC1C (stereo not given) | 0.9 | 4.1 | -5.6 | -3.1 | 2.5 | -21.2 | ·
Cc1cc(-c2nn(-c3ccccc3F)cc2CNCCc2cnccn2)c(C)s1 | 0.0 | 5.2 | 6.2 | -0.8 | -2.2 | -25.2 | ·
C[C@@H]1ON(C)[C@H]2C[C@H]3c4[nH]c5c(-c6cccc(Cl)c6)cccc5c4CCN3C(=O)[C@@H]12 | 0.8 | · | · | · | · | · | ·
O=C(N[C@H](Cc1ccccc1)C(=O)N1CCN(Cc2ccccn2)CC1)[C@H]1O[C@@H](n2ccc(=O)[nH]c2=O)[C@H](O)[C@@H]1O | -0.6 | · | · | · | · | · | ·
CC(C)NS(=O)(=O)c1ccc(NC(=O)C(C)Oc2ccc(C(=O)c3ccccc3)cc2)cc1 (stereo not given) | -1.4 | 3.4 | 2.7 | 8.5* | -5.9 | -23.2 | -3.6
CCCCCCCCN1C(=O)[C@@H](CC(=O)NCCc2ccccc2OC)C[C@@]2(C(=O)OC)C1=C[C@H](C1CCCC1)O[C@@H]2C | 0.2 | · | · | · | · | · | ·
Cc1[nH]c(=O)[nH]c(=O)c1N(C)C | -0.4 | -2.2 | -1.5 | -2.0 | 0.6 | 10.8 | ·
Cc1ccc(S(=O)(=O)N2CCN(C(=O)COC(=O)COc3ccccc3)CC2)cc1 | 0.3 | -0.2 | 2.1 | 9.9* | -0.8 | 1.3 | -3.7
C=C(C(=O)c1ccccc1)C(C)CC(=O)c1ccccc1 (stereo not given) | -0.9 | 5.7 | -17.1 | 8.5* | -8.1 | -29.1 | -0.6
CC(=O)c1ccc(NC(=O)C2CC2c2ccccc2)cc1 (stereo not given) | -0.3 | -2.4 | -16.3 | 10.0* | 6.3 | 11.9 | -4.1
SMILES | MsrA inhibitor | OPRM1-OPRD1 ag | HTR5A inv ag | bovine MsrA act | HTR5A ag ctr | OPRM1-OPRD1 inv | MsrA activ conf
O=C(/C=C/c1c(Cl)nc2ccccn12)N1CCN(c2ccccc2F)CC1 | 1.8 | -0.6 | 4.3 | -1.5 | -1.6 | 4.0 | ·
O=C(Nc1ccc2nc(-c3ccccc3)[nH]c2c1)c1ccco1 | 1.5 | -0.8 | -6.8 | -2.4 | 1.6 | 4.5 | ·
O=C(N1CCOCC1)N1CCN(C(=O)N(c2ccccc2)c2ccccc2)CC1 | 2.4 | -2.6 | 3.2 | 7.9* | 7.2 | 14.7 | -1.6
C=CCn1cccc(C(=O)Nc2ccc(Cl)cc2)c1=O | 2.2 | -0.4 | -13.7 | 7.8* | 3.5 | 1.7 | -3.8
COCc1cc(N2CCN(C(=O)OC(C)(C)C)C[C@@H]2C)ccc1Br | -1.2 | · | · | · | · | · | ·
O=C(COC(=O)c1cncc(Br)c1)NC12CC3CC(CC(C3)C1)C2 | 0.1 | · | · | 9.3* | · | · | -1.1
O=C(O)c1ccc(S(=O)(=O)NN=Cc2c[nH]c3ccccc23)cc1 | 2.1 | · | · | -15.6 | · | · | ·
Cc1cccc(NC(=S)N(CCN(C)C)Cc2cc3cccc(C)c3[nH]c2=O)c1 | 0.8 | 3.7 | -19.3 | 20.1* | 3.6 | -18.9 | -0.6
Fc1ccccc1-c1ccc(/C=N/Nc2nc3ccccc3[nH]2)o1 | 2.5 | 2.9 | -18.1 | -1.6 | 3.1 | -17.9 | ·
Cc1ccc(Nc2n[nH]c(=S)s2)cc1C | 0.8 | · | · | 7.8* | · | · | 0.7
CC(=O)N(C)c1ccc(N=Nc2c(C)[nH]n(-c3ccccc3)c2=O)cc1 | -1.0 | -1.6 | 15.6 | 8.0* | -4.6 | 7.5 | -0.7
CCOc1ccccc1N1CCN(C(=O)NC2CCCCC2)CC1 | -1.5 | -3.4 | -13.7 | -7.9 | 0.5 | 18.8 | ·
S=C(NCc1ccccc1)N1CCc2ccccc2C1 | -0.1 | 0.3 | 35.5 | 9.5* | 4.6 | -1.6 | -1.5
CCC(C)NCCOCCOc1ccc(F)cc1 (stereo not given) | -0.1 | 0.6 | -20.0 | 0.1 | 1.0 | -3.2 | ·
O=C1Nc2c(Cl)cc(Cl)cc2C1=O | 0.1 | 13.1 | -10.8 | 11.1* | 2.8 | -65.6 | 7.0*
CCc1nn(C(C)C(=O)Nc2cccc(C)c2C)c(=O)c2cc3occc3n12 (stereo not given) | 0.0 | -1.6 | -8.4 | 8.4* | 3.0 | 8.5 | -1.9
COC(=O)CCC(=O)Nc1cccc(Cl)c1 | 0.7 | -2.7 | -6.3 | -10.7 | 0.2 | 11.4 | ·
